Records with an inconclusive call do not appear. Active and inactive are the calls of the source. Rule for the calls: active = hit-call score of the fitted dose curve at least 0.9, where 1 is the maximum; inconclusive = response in the unintended direction; inactive = score below 0.9.
Assay: TOX21_p53_BLA_p2_viability: Viability Assessment in the Tox21 HCT-116 p53 Agonism Beta-lactamase Assay, Phase 2 (AID 2283591);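 note: compound exposure lasted 16 h at 37 °C; actives lower the ATP signal meaning cytotoxicity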
Summary of the method: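 HCT-116 p53-bla cells (4000/well) rested 5 h at 37C, then received compounds in DMSO (217-fold dilution) for 16 h at 37C, 5% CO2. After the CCF4 read, CellTiter-Glo was added; ATP luminescence was read after 30 min at room temperature.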

Row | Compound | AC50 | outcome
1 | CSc1nc2cc(Oc3cccc(Cl)c3Cl)c(Cl)cc2[nH]1 | 14.5 µM (active) | –
2 | Cc1c(C)n(CCN(C)C)c2ccc(C(=O)OCCN(C)C)cc12 | – | inactive
3 | C/C(=C(\CCOC(=O)c1ccccc1)SS/C(CCOC(=O)c1ccccc1)=C(/C)N(C=O)Cc1cnc(C)nc1N)N(C=O)Cc1cnc(C)nc1N | – | inactive
4 | Cc1cc(N)c2ccccc2[n+]1CCCCCCCCCC[n+]1c(C)cc(N)c2ccccc21 | – | inactive
5 | NC(=O)NS(=O)(=O)c1ccc(N)cc1 | – | inactive
6 | C=C1CC[C@H](O)C/C1=C/C=C1\CCC[C@]2(C)[C@@H]([C@H](C)CCCC(C)(C)O)CC[C@@H]12 | 12.8 µM (active) | –
7 | O=C1NCN(c2ccccc2)C12CCN(CCCC(c1ccc(F)cc1)c1ccc(F)cc1)CC2 | 37.3 µM (active) | –
8 | CCC(C)(C)c1ccc(CC(C)CN2C[C@@H](C)O[C@@H](C)C2)cc1 (some centres undefined) | – | inactive
9 | C=C(Nc1ccc(OCC)cc1)Nc1ccc(OCC)cc1 | – | inactive
10 | Cc1ccc(O)c(O)c1 | 40.8 µM (active) | –
11 | COc1cc2c(cc1OC)C(=O)C(CC1CCN(Cc3ccccc3)CC1)C2 (centres undefined) | – | inactive
12 | CC(C)(C)NCC(O)CSc1nc(-c2ccc(C(N)=O)s2)cs1 (centres undefined) | – | inactive
13 | Oc1ccc(Cl)c2cccnc12 | – | inactive
14 | Cc1cc2nc(N)sc2cc1C | – | inactive
15 | CCOc1ccc2nc3cc(N)ccc3c(N)c2c1 | – | inactive
16 | Cc1cc2c(C(C)C)c(O)c(O)c(C=O)c2c(O)c1-c1c(C)cc2c(C(C)C)c(O)c(O)c(C=O)c2c1O | 10 µM (active) | –
17 | CC[C@@H](CO)NCCN[C@@H](CC)CO | – | inactive
18 | CO[Si](CCCNc1ccccc1)(OC)OC | – | inactive
19 | CCCCCCCC[P+](CCCCCCCC)(CCCCCCCC)CCCCCCCC | 15.8 µM (active) | –
20 | Nc1cnn([C@@H]2O[C@H](CO)[C@@H](O)[C@H]2O)c(=O)n1 | – | inactive

Row | Compound | AC50 | outcome
21 | O=C(O)c1cc(-c2ccccc2)nc2ccccc12 | – | inactive
22 | CC(=O)OC(OC(C)=O)c1ccc([N+](=O)[O-])o1 | 74.3 µM (active) | –
23 | O=[N+]([O-])c1ccc(O)c2ncccc12 | – | inactive
24 | COC(=O)C1=C(C)NC(C)=C(C(=O)OCCCN2CCC(c3ccccc3)(c3ccccc3)CC2)C1c1cccc([N+](=O)[O-])c1 (centres undefined) | 32.9 µM (active) | –
25 | CCCOc1ccccc1-c1nc2n[nH]nc2c(=O)[nH]1 | – | inactive
26 | Cn1c(O)c(N=NC(N)=S)c2ccccc21 | – | inactive
27 | CCC(=O)O[C@]1(C(=O)SCF)[C@H](C)C[C@H]2[C@@H]3C[C@H](F)C4=CC(=O)C=C[C@]4(C)[C@@]3(F)[C@@H](O)C[C@@]21C | – | inactive
28 | C[C@@H](NCCCc1cccc(C(F)(F)F)c1)c1cccc2ccccc12 | 21.4 µM (active) | –
29 | OCCN1CCN(CCCN2c3ccccc3Sc3ccc(Cl)cc32)CC1 | – | inactive
30 | CCCCCCCCCCCCCC[N+](C)(C)Cc1ccccc1 | – | inactive
31 | CN1C(=O)OC(C)(C)C1=O | – | inactive
32 | Cc1ccc(-n2nc(C(C)(C)C)cc2NC(=O)Nc2ccc(OCCN3CCOCC3)c3ccccc23)cc1 | – | inactive
33 | CN(Cc1cc(Br)cc(Br)c1N)C1CCCCC1 | – | inactive
34 | COc1c(Br)cc(Br)c(C)c1Br | – | inactive
35 | Nc1nc(Cl)nc2c1ncn2[C@@H]1O[C@H](CO)[C@@H](O)[C@@H]1F | – | inactive
36 | NC(=O)C(=O)NN=Cc1ccc([N+](=O)[O-])o1 | – | inactive
37 | CCCCN(CCCC)c1ccc(C(=O)c2ccccc2C(=O)O)c(O)c1 | 17.2 µM (active) | –
38 | Nc1[nH]c(=O)ncc1F | – | inactive
39 | Clc1ccc(COC(Cn2ccnc2)c2ccc(Cl)cc2Cl)c(Cl)c1 (centres undefined) | – | inactive

From PubChem BioAssay (EPA / NIEHS)
